The list is not random: actives were taken first. Their share in the collection is about 1.2%.
RGS4-Gao reg = human RGS4-Galphao interaction regulation. P09471. Multiplexed bead flow cytometry, RGS4-Galphao binding; actives lie on both sides. binding response (% of control), % at 10 µM. 220,000 tested, 0.33% active; in the data active = binding response below about 49% or above about 150%; inactive = in between;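 also: fluorescent Galphao activated with aluminum fluoride binding bead-coupled RGS4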
Target sequence (P09471 whole entry, looked up): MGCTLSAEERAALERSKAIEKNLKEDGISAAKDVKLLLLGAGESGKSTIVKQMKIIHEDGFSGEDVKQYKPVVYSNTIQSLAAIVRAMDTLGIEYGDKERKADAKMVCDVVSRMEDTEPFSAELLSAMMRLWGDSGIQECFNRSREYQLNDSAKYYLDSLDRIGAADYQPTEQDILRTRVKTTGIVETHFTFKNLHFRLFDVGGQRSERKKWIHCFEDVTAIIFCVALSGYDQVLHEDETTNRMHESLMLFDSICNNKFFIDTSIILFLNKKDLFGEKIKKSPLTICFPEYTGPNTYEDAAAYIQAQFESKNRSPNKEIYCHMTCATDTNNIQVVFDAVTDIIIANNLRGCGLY
RGS7-Gao = regulators of human RGS7-Galphao interaction; P09471; 220,000 tested, 0.35% active; binding response (% of control), % at 10 µM; Multiplexed bead flow cytometry, RGS7-Galphao binding; actives lie on both sides; in the data active = binding response below about 49% or above about 150%; inconclusive = no clear call, values can overlap the other calls; inactive = in between;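 also: fluorescent Galphao held in activated GDP-AlF4 state binding bead-coupled RGS7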
Avidin bead fluor = compound fluoresces at 488/530 nm on avidin beads | fluorescence (KMESF) at 10 µM | 220,000 tested, 0.38% active | compound fluorescence 488/530 nm, flow cytometry; hits give high values; in the data active = fluorescence above about 47
GSH bead fluor = GSH bead compound fluorescence profile. GSH beads flow cytometry, compound fluorescence 488/530 nm; hits give high values. fluorescence (KMESF) at 10 µM. 190,000 tested, 0.25% active. AID 1776; in the data active = fluorescence above about 89;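 also: glutathione beads carrying GST-tagged Bcl family fusion proteins plus one bare bead set; values are compound well signal with DMSO vehicle wells as background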
RGS8-Gao reg = modulates binding of RGS8 to human Galphao. P09471. multiplexed bead flow cytometry; actives lie on both sides. AID 1423. 220,000 tested, 0.34% active. response (percent of control binding), % at 10 µM; in the data active = response below about 60% or above about 140%; inactive = in between;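 also: Galphao activated as the GDP aluminium fluoride complex binding bead-coupled RGS8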
RGS16-Gao = RGS16-Galphao interaction regulator (human); O15492+P09471; binding response (% of control), % at 10 µM; bead-based flow cytometry RGS16-Galphao binding, fluorescence; actives lie on both sides; 220,000 tested, 0.38% active; AID 1441;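 also: Galphao activated by GDP with aluminum fluoride before binding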
RGS-Gao = RGS4-Galphao interaction regulator (human); shares compounds with RGS16-Gao; multiplexed bead flow cytometry, RGS–Galpha-o binding; RGS4–Galpha-o binding response, % at 10 µM; 1,600 tested, 99% active; AID 1504;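 also: fluorescently labeled Galpha-o bound to GDP with aluminium fluoride binding biotinylated RGS beads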
Target sequence (P09471 whole entry, looked up): as above
Target sequence (P49798 whole entry, looked up): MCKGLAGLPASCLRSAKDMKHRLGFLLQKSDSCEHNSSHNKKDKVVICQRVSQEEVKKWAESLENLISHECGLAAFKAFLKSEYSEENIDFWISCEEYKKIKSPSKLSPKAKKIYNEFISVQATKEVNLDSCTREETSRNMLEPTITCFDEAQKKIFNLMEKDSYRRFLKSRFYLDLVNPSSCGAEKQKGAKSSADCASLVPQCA
Biotin-avidin = counter-screen: compounds disrupting biotin binding to avidin beads | shares compounds with RGS16-Gao | 1,700 tested, under 10 active | streptavidin beads, fluorescein-biotin binding, flow cytometry | AID 1783 | inhibition, % at 10 µM;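 active = inhibition above 50%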;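 also: median green fluorescence of gated singlet beads compared with DMSO control wells; 0% = DMSO wells and 100% = complete loss of bead fluorescence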
RGS8-Gao single = RGS8-Galphao interaction regulation, single point confirmation | shares compounds with RGS16-Gao | bead-based flow cytometry RGS8-Galphao binding, fluorescence; actives lie on both sides | binding response (% of control), % at 10 µM | 1,700 tested, 3% active; in the data active = binding response below about 72% or above about 130%; inactive = in between;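 also: Galphao activated as GDP AlF4 complex before binding bead RGS8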
RGS7-Gao single = RGS7-Galphao interaction regulation, single point confirmation; shares compounds with RGS16-Gao; response (percent of control binding), % at 10 µM; bead-based flow cytometry RGS7-Galphao binding; actives lie on both sides; AID 1837; 1,700 tested, 7.8% active; in the data active = response below about 75% or above about 130%; inactive = in between;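 also: fluorescent Galphao activated with GDP and aluminum fluoride binding bead-coupled RGS7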
RGS16-Gao conf = confirmation of regulators of human RGS16-Galphao interaction; shares compounds with RGS16-Gao; bead-based flow cytometry, RGS16-Galphao binding; actives lie on both sides; response (% of control binding), % at 10 µM; 1,700 tested, 4% active; AID 1838; in the data active = response below about 74% or above about 130%; inactive = in between;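 also: Galphao activated as the GDP aluminium fluoride complex binding bead-coupled RGS16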
RGS4-Gao single = RGS4-Galphao interaction regulation, single point confirmation. shares compounds with RGS16-Gao. RGS4-Galphao binding, multiplexed bead flow cytometry; actives lie on both sides. binding response (% of control), % at 10 µM. 1,700 tested, 4% active. AID 1840; in the data active = binding response below about 74% or above about 130%; inactive = in between
RGS19-Gao conf = confirmation of regulators of human RGS19-Galphao interaction; shares compounds with RGS16-Gao; bead-based flow cytometry RGS19-Galphao binding; actives lie on both sides; response (percent of control binding), % at 10 µM; 1,700 tested, 5% active; AID 1841; in the data active = response below about 50% or above about 160%; inactive = in between;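 also: 100% = no compound control and 0% = blank background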
* marks the source's active call; other numbers are inactive results; i = inactive; ? = inconclusive; . = not tested or not shown; [ ] = dose if it differs, or a comment. Unless noted, no rule for the calls is given here.

SMILES | RGS4-Gao reg | RGS7-Gao | Avidin bead fluor | GSH bead fluor | RGS8-Gao reg | RGS16-Gao | RGS-Gao | Biotin-avidin | RGS8-Gao single | RGS7-Gao single | RGS16-Gao conf | RGS4-Gao single | RGS19-Gao conf
O=C(NC12CC3CC(CC(C3)C1)C2)N(Cc1ccccc1)Cc1ccncc1 | 100.3 | 102.0 | 10 | 10 | 98.0 | 102.7 | . | . | . | . | . | . | .
Cc1cc(Oc2ccc([N+](=O)[O-])cc2)nc(N2CCOCC2)n1 | 96.2 | ? | 6 | . | 99.2 | 98.2 | . | . | . | . | . | . | .
Cc1ccc(CSCCNS(=O)(=O)c2ccc(C)cc2)cc1 | 100.2 | 99.8 | 12 | 11 | 102.7 | 100.3 | . | . | . | . | . | . | .
CCN(CC)S(=O)(=O)c1cc(C(=O)Nc2nncs2)c(Cl)cc1Cl | 104.8 | . | . | 14 | 77.5 | 56.5 | . | 0.0 | 96.9 | 96.3 | 91.1 | 94.4 | 90.9
CCC(C)(C)NC(=O)CCCSc1nc2ccccc2s1 | 101.2 | ? | 9 | 15 | 100.1 | 99.1 | . | . | . | . | . | . | .
O=[N+]([O-])c1ccc(COc2ncnc3ccccc23)cc1 | 103.2 | 103.6 | 20 | 12 | 103.0 | 107.8 | . | . | . | . | . | . | .
Cc1ccc([N+](=O)[O-])cc1NC(=O)/C=C/C(=O)O | 96.0 | ? | 8 | . | 100.7 | 96.1 | . | . | . | . | . | . | .
Cc1ccc(C)n1-c1cccc(N)c1 | 49.3* | 72.8 | 12 | 9 | 81.7 | 54.1 | . | -1.0 | 100.2 | 99.5 | 101.2 | 96.2 | 110.4
Cn1cc(CNCc2ccccc2OCC(O)CN2CCc3ccccc3C2)cn1 (configuration not stated) | 105.1 | 102.6 | 3 | 9 | 106.9 | 103.7 | . | . | . | . | . | . | .
COc1ccccc1/C=N/NC(=O)c1ccc(-c2ccccc2)cc1 | 117.4 | 114.4 | 17 | 13 | 122.6 | 190.9*[activator] | 117.4* | 1.8 | 95.2 | 61.3* | 77.2 | 75.6 | 60.9
CC1=NN(C(=O)CSCc2ccccc2)C(O)(c2ccc(F)cc2)C1 (configuration not stated) | 99.7 | ? | 9 | 15 | 99.7 | 99.5 | . | . | . | . | . | . | .
Cc1ccc(/C=N/n2c(-c3ccncc3)n[nH]c2=S)cc1 | 63.2 | 57.9 | 3 | 11 | 50.5* | -29.4 | 63.2* | 1.5 | 108.0 | 122.6 | 109.4 | 112.2 | 98.3
COCCNCC(=O)Nc1nc(C)cs1 | 98.5 | ? | 13 | 17 | 99.0 | 101.2 | . | . | . | . | . | . | .
O=C(c1cnccn1)N(Cc1ccco1)C1(C(=O)NC2CCCCC2)CCCCC1 | 79.5 | 88.9 | 8 | 8 | 80.2 | -53.5* | 79.5* | 2.2 | 102.0 | 106.2 | 101.8 | 105.0 | 105.7
CN(C)/C=C/C(=O)c1cnc(-c2ccc(Cl)cc2)s1 | 3.1* | 2.5* | 0 | 10 | 7.8* | -6.2* | . | 0.2 | 98.9 | 91.3 | 98.6 | 96.5 | 95.8
O=C(NCCc1ccccc1)c1ccco1 | 100.9 | 107.1 | 31 | 17 | 102.3 | 100.8 | . | . | . | . | . | . | .
O=C(CC(C(=O)N1CCc2ccccc21)n1ccnc1)NCc1ccccc1 (configuration not stated) | 114.9 | 112.6 | 4 | 28 | 142.7*[activator] | 475.8 | 114.9* | 2.0 | 101.8 | 103.6 | 103.8 | 102.3 | 100.2
CS(=O)(=O)N1CCC(C(=O)NCc2ccc(Cl)cc2)CC1 | 93.8 | ? | 6 | . | 97.7 | 97.3 | . | . | . | . | . | . | .
COc1ccc(NC(=S)NNC(=O)CNc2ccc(Cl)cc2)cc1 | 100.1 | ? | 10 | 15 | 97.2 | 99.9 | . | . | . | . | . | . | .
O=C(CSc1nnnn1-c1ccccc1)Nc1ncc2c(n1)CC(c1ccco1)CC2=O (configuration not stated) | 35.1* | 39.4* | 14 | 17 | 57.4* | 38.6 | . | 3.2 | 101.2 | 87.9 | 97.8 | 94.5 | 89.5
Cc1cc(C(=O)Oc2cccnc2)ccc1[N+](=O)[O-] | 90.8 | 104.5 | 1 | 8 | 75.9 | 24.8* | 90.8* | -0.6 | 103.5 | 107.2 | 103.7 | 102.5 | 100.2
CCOC(=O)C(C(=O)OCC)C1OC(=O)c2cc3c(cc21)C(=O)OC3C(C(=O)OCC)C(=O)OCC (configuration not stated) | 141.0 | 358.7*[activator] | 200* | 14 | 87.1 | 124.3 | 141.0* | 1.6 | 89.5 | 86.5 | 88.6 | 91.2 | 82.5
CCOC(=O)N1CCN(C(=O)CCCn2c(=S)[nH]c3ccccc3c2=O)CC1 | . | . | . | 45 | . | . | . | 0.4 | 102.2 | 98.2 | 106.8 | 102.8 | 102.5
COc1ccccc1-c1c(C)nn2c(N3CCC(C)CC3)cc(C)nc12 | 16.9* | ? | 0 | . | 21.9* | 10.9* | . | 0.1 | 110.5 | 112.4 | 110.5 | 110.8 | 101.2
COc1ccccc1NC(=O)CN1CCN(CC(=O)Nc2ccc3c(c2)OCO3)CC1 | 119.0 | 112.3 | 4 | 57 | 142.1*[activator] | 347.8 | 119.0* | . | . | . | . | . | .
SMILES | RGS4-Gao reg | RGS7-Gao | Avidin bead fluor | GSH bead fluor | RGS8-Gao reg | RGS16-Gao | RGS-Gao | Biotin-avidin | RGS8-Gao single | RGS7-Gao single | RGS16-Gao conf | RGS4-Gao single | RGS19-Gao conf
NC(=O)CCC(NS(=O)(=O)c1ccc(Cl)cc1)C(=O)NCc1ccc(Cl)cc1 (configuration not stated) | 89.5 | 84.8 | 6 | 6 | 70.2 | 6.5* | 89.5* | 0.1 | 110.5 | 112.0 | 113.8 | 109.4 | 132.7
CCOC(=O)c1[nH]c(C=O)c(C(=O)OCC)c1C | 98.7 | 97.2 | 10 | 11 | 99.4 | 101.3 | . | . | . | . | . | . | .
CCOc1cc(/C=N\Nc2ccc([N+](=O)[O-])cc2)ccc1OCC(=O)Nc1ccc(C)c(C)c1 | 93.5 | 95.2 | 32 | 16 | 98.5 | 92.7 | . | . | . | . | . | . | .
CC(=O)c1ccc(-c2ccc(C(=O)NC3CCCCCC3)o2)cc1 | 101.5 | 101.0 | 29 | 22 | 102.1 | 106.5 | . | . | . | . | . | . | .
CS(=O)(=O)N(CCc1ccccc1)CC(=O)NCc1ccc2c(c1)OCO2 | 11.1* | 12.8* | 0 | 42 | 13.6* | 3.7* | . | -0.2 | 92.9 | 88.3 | 89.6 | 89.8 | 90.2
Cn1c(NCc2cc(Br)ccc2O)nc2ccccc21 | 118.5 | 116.0 | 7 | 6 | 141.0*[activator] | 291.0 | 118.5* | -2.5 | 95.2 | 72.4* | 84.6 | 85.3 | 80.4

Source: PubChem
